# Assay outcomes from PubChem BioAssay.
# TDP1 block: blocks human tyrosyl-DNA phosphodiesterase 1; Q9NUW8; recombinant TDP1, AlphaScreen DNA substrate cleavage; Potency, µM (doses to about 130 µM), inactives show at the top dose activity change, negative = inhibition, most hits filed as inhibitors; 0.28% of 350,000 active; AID 485290; further: nearly all actives have a fitted effect of over 40% in size
#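 Enzyme-compound mixtures sat 15 min at room temperature, followed by a 5 min reaction with 15 nM final substrate and 10 min with AlphaScreen beads. Recombinant human Tdp1 was used at 1 nM final.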
# VDR inhibitor: vitamin D3 receptor (human) inhibition | VDR-SRC2-3 peptide fluorescence polarization, 2 h | Potency, µM, inactives show max response, negative = inhibition, actives largely listed as inhibitors | 0.93% of 400,000 active | AID 504847
# Target sequence (P11473 whole entry, looked up): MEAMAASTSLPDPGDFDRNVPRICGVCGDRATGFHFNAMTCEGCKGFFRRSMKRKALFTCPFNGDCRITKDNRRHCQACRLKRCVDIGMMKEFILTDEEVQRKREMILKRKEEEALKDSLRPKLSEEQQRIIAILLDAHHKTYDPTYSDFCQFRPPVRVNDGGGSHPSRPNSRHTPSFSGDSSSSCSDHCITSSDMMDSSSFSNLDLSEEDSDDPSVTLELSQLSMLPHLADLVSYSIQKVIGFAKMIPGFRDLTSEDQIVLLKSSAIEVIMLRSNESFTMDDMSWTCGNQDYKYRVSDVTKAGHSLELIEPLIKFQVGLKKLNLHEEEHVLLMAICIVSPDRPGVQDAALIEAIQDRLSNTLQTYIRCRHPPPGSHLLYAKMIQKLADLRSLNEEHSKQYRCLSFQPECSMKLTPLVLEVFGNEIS
#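 Inhibition of the VDR/SRC2-3 peptide interaction is quantified by fluorescence polarization. Compounds (23 nl, pintool) incubate with the reagents for 2 hours at ambient room temperature.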
# PLK1 PBD block: PLK1 (human) polo-box domain binding inhibition. P53350. Plk1 PBD binding of FITC phosphopeptide, fluorescence polarization. Potency, µM, for inactives: max response, negative = inhibition, usual class: inhibitors. 2.8% of 360,000 active. AID 720504; further: series mostly up to about 57 µM; nearly all actives have a fitted effect of over 65% in size
# DT40 TDP1 CPT: DT40-hTDP1 cell growth loss with CPT. 12% of 420,000 active. chicken DT40 Tdp1-/-;hTDP1 cells + 20 nM CPT, ATP luminescence, 48 h. AID 686979. Potency, µM (top dose mostly 46.2 µM), for inactives: at the highest dose activity change, negative = growth inhibition, hits mostly inhibitors; further: nearly all actives have a fitted effect of over 55% in size
#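 Chicken DT40 Tdp1-/- cells stably complemented with human TDP1 were seeded at 400 cells/well in medium containing 20 nM camptothecin, exposed to pin-transferred compounds, and grown at 37 °C for at least 48 hr. Viability was read as ATP luminescence.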
# KAT2A inh: GCN5L2 (KAT2A) acetyltransferase inhibition; 0.21% of 390,000 active; GCN5L2 HAT assay, ThioGlo1 CoA-SH fluorescence; Q92830; AID 504327; Potency, µM (titrated, usually from 58.9 µM), for the others: at the top dose activity change, negative = inhibition, actives largely listed as inhibitors
#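 Fluorescence readout, Ex340nm/Em540nm: ThioGlo1 (50uM final) reacts with free CoA thiol released as 20nM GCN5L2 acetylates H3(1-25) peptide (75uM) using acetyl-CoA (70uM). Compound and enzyme sat 15 min beforehand; 20 min room-temperature reaction.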
# DT40 TDP1 no CPT: qHTS for Inhibitors of human tyrosyl-DNA phosphodiesterase 1 (TDP1): qHTS in cells in absence of CPT. 15% of 420,000 active. DT40 Tdp1-/- hTDP1 cells, no CPT, ATP luminescence, 48 h. Potency, µM (titrated, usually from 46.2 µM), for the others: at the top dose activity change, negative = growth inhibition, most hits filed as inhibitors; further: nearly all actives have a fitted effect of over 55% in size
#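 Chicken DT40 Tdp1-/- cells stably complemented with human TDP1 were seeded at 400 cells/well with DMSO in place of 20 nM camptothecin. After compound pinning, cells grew at least 48 hr at 37 °C; viability read by CellTiter-Glo luminescence.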
# Active calls of the source: *; u = inconclusive; x = no result given; [ ] = another dose, or the depositor's remark. This is a sample that favours compounds with a hit; in the whole collection about 18% have one here. The call rests on the fitted dose curve; in most records, active means well fitted curve in the direction sought with a large enough effect; inconclusive means small, poorly fitted or top-dose-only effect, or another doubt; inactive means no such curve, though single readings can be large; an effect the other way counts as inactive or inconclusive. On the % scale 0 is the no-effect control and ±100 the full control effect; potency means the concentration at half of the fitted maximal effect.
SMILES,TDP1 block,VDR inhibitor,PLK1 PBD block,DT40 TDP1 CPT,KAT2A inh,DT40 TDP1 no CPT
COc1cc(OC)c(OC)cc1/C=c1\[nH]c(=O)/c(=C/c2cc(OC)c(OC)cc2OC)[nH]c1=O,x,x,x,0.79µM*,x,0.71µM*
COc1ccccc1NC(=O)c1ccccc1NC(=O)c1cccs1,4%,4%,-16%,23µM*,-5%,u
COc1ccc(NC(=O)c2c(NC(=O)CCC(=O)O)sc3c2CCCCC3)cc1,5%,-25%,-7%,-8%,-5%,-18%
C=C/C(=C\C)C[C@@H](CC(=O)N[C@@H](CCC(=O)O)CC(=O)O)NC(=O)[C@@H]1CNCC[C@H]1NC(=O)C[C@@H](NC(=O)C[C@H](Cc1ccccc1)NC(=O)[C@@H]1CCCC[C@H]1N)C(C)C,-2%,12%,x,x,x,x
COc1cc(SC)ccc1C(=O)Nc1ccc(C)cc1,6%,-2%,-5%,-18%,-15%,u
CC1=C(C(=O)N(C(C)C)C(C)C)CC(CC(=O)NCCN2CCOCC2)C(=O)N1CCCN1CCCC1=O (stereo not given),x,x,-8%,12%,x,6%
CSCc1ccc(C(=O)NC(C)c2cnn(-c3ccccn3)c2C)o1 (stereo not given),6%[56.1 µM],-13%,-3%,-4%,2%,-15%
CN(C)CC/C=C1/c2ccc(F)cc2Sc2ccc(Cl)cc21,x,-2%,2%,u,x,16µM*
CCc1ccc(Nc2nc(C)cc(C)c2C(N)=O)cc1,x,-10%,-9%,u,-2%,6.5µM*
CCc1nc2ccc(C(=O)NCc3ccccc3OC)cn2c1N(C)Cc1ccc(N(C)C)cc1,x,x,-7%,21µM*,x,21µM*
COc1ccc(Cc2nnc(SCC(=O)c3ccc(OC)cc3)o2)cc1,4%,15%,1%,u,0%,u
O=C(NCCc1cscn1)C1CCC(=O)N(Cc2ccc(Cl)cc2)C1 (stereo not given),5%,15%,-9%,4%,-2%,-5%
CCOc1ccc(CCNC(=O)COC(=O)c2nc(Cl)ccc2Cl)cc1OCC,0%,-17%,-4%,-11%,-4%,-17%
O=C(COc1ccccc1)NC(=S)N1CCc2ccccc21,6%,-13%,-9%,u,1%,16µM*
CCN(CC)c1ccc(NC(=O)COc2ccc(C#N)cc2)cc1S(=O)(=O)Nc1ccc(OC)cc1,0%,-22%,u,7%,-7%,u
OCC1OC(n2cnc3c(NO)ncnc32)C(O)C1O (stereo not given),3%,-13%,x,0.89µM*,x,5µM*
C[C@H]1NS(=O)(=O)c2ccc(Br)cc2O[C@H]1c1ccccc1,1%[56.1 µM],-14%,-12%,4%,-7%,-2%
CCN(c1ccccc1)S(=O)(=O)c1ccc(N2CCN(c3ccc(OC)cc3)CC2)nc1,0%,-17%,-5%,12µM*,-2%,u
C=C1C=C(C(F)F)n2ncc(C(=O)NC(C)CC)c2N1 (stereo not given),x,x,x,4%,x,1%
COc1ccc(N2CCN(C(=O)CCS(=O)(=O)c3cc4c(cc3Cl)NC(=O)CO4)CC2)cc1,-3%,-6%,x,x,-3%,x
O=C(Nc1nc2ccccc2s1)C1CCCN1S(=O)(=O)c1ccc(Cl)cc1 (stereo not given),7%,12%,-2%,-8%,-20%,-14%
COc1ccc([C@H]2CC(=O)C=C(c3cccc4c3Oc3ccccc3S4)C2)cc1OC,3%,4%,1%,16µM*,-8%,13µM*
O=CC1=C(N2CCOCC2)/C(=C/c2ccc(Cl)cc2)CC1,0%,u,u,u,-5%,21µM*
Cc1nc2ccccc2c(-c2ccccc2)c1CC(=O)O,3%,-11%,0%,-16%,1%,u
CN(Cc1nc(Cc2ccccc2F)no1)Cc1cccc2ncccc12,3%,-20%,4%,u,-12%,16µM*
SMILES,TDP1 block,VDR inhibitor,PLK1 PBD block,DT40 TDP1 CPT,KAT2A inh,DT40 TDP1 no CPT
O=C(NC1CCCc2ccccc21)c1cc(S(=O)(=O)N2CCOCC2)ccc1F (stereo not given),3%,-11%,-6%,-4%,-6%,-6%
CCOC(=O)c1ccc(NC(=O)C(CC)Sc2nncn3c2cc2oc(C)cc23)cc1 (stereo not given),5%,4%,x,u,-2%,u
COc1ccc(NC(=S)NNC(=O)COc2ccc(Cl)cc2Cl)cc1,0%,-14%,-27%,u,49%,21µM*
CCCc1nnc(SCc2ccc(OC)cc2)n1N,9%,25µM*,21µM*,26µM*,-15%,18µM*
O=C1CC(c2ccccc2)Cc2[nH]c(=O)c(C(=O)Nc3cccc(F)c3)cc21 (stereo not given),6%,-1%,x,u,-15%,u
CC(=NNS(=O)(=O)c1ccc(C)cc1)c1ccccc1,x,x,5%,13%,x,-5%
O=C(c1cc(F)ccc1F)C1CCCN(C(=O)CCN2CCCCO2)C1 (stereo not given),6%,-11%,u,5%,0%,-1%
CCc1nnc2c(NCCc3ccccc3)nc3ccccc3n12,x,4%,-3%,2%,-8%,-26%
O=C1CCCN1c1ccc(C(=O)N(Cc2nnc(-c3ccccc3Cl)o2)C2CC2)cc1,x,-8%,-8%,u,-1%,u
COc1cccc(-c2nc(-c3ccc(NC(=O)c4ccncc4)cc3)no2)c1,-6%,17%,3%,9.2µM*,-6%,10µM*
N#Cc1cccc(NC(=O)C2CCN(c3ncccn3)CC2)c1,0%,1%,x,-16%,0%,3%
CC1CC(C)CN(S(=O)(=O)c2ccc(C(=O)N(C)Cc3ccccc3)cc2)C1 (stereo not given),0%,-18%,1%,u,-4%,21µM*
Cc1[nH]nc2c1C(=O)CCC2,1%,-4%,7.5µM*,23µM*,-12%,18µM*
O=[N+]([O-])c1cc(C(F)(F)F)ccc1NCCCCNS(=O)(=O)c1ccc2ccccc2c1,9%,23%,-1%,21µM*,-17%,23µM*
Cc1ccc2c(c1)c(N=NC(N)=S)c(O)n2Cc1ccccc1,6%,-11%,-9%,4.1µM*,-4%,3.3µM*
Cc1ccc(N=C2NC(=O)/C(=C/c3cccs3)S2)cc1C,3%,1%,4%,13µM*,-17%,10µM*
CC(C)CN(C)c1nc(N)c(C(=O)N=C(N)N)nc1Cl,16%[56.1 µM],x,x,x,x,x
